Inhibition data for 58 molecules are collected here from PubChem BioAssay AID652257 (The Scripps Research Institute Molecular Screening Center, 2013).

The term inhibition denotes the change of the read-out against control, counted positive when it falls.

Among all 370,000 compounds or so, about 4,800 (1.3%) were called active.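 Rule for the calls: active = inhibition above about 21% made by adding two undisclosed values (limit read from the data); inactive = the rest.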 This excerpt belongs to a sample that is enriched for actives.

The target in this experiment is Protein arginine N-methyltransferase 1 (Homo sapiens) (UniProt Q99873). Briefly: PRMT1 methyltransferase inhibitors, primary screen, biochemical, fluorescence polarization (AID 652257). The following applies: recombinant PRMT1, activity-based probe fluorescence polarization; at 2.79 µM; hits give high values. (In general: In fluorescence polarisation assays a small probe gives low polarisation when free and higher when bound to something large.)
Protein arginine N-methyltransferase 1 (Homo sapiens), sequence (Q99873 whole entry, looked up): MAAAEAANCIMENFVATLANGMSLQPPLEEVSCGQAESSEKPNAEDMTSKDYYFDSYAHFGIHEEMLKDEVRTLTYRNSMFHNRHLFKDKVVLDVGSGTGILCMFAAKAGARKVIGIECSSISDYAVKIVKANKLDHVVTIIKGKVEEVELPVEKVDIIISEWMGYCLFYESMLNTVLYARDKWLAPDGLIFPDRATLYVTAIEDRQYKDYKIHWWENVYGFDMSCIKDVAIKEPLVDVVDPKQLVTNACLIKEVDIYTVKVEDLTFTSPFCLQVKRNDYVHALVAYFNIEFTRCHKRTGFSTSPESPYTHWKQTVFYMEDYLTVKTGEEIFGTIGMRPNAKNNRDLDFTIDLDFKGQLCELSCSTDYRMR
Turning to `CCOC(=O)[C@]12CCCC=C1N(CCCOC)C(=O)[C@@H]2CC(=O)N1CCOCC1`, the inhibition was -11.2% (inactive). Take `O=C1CCC2(CCC(c3ccc(Cl)cc3)CC2)N1CCO` (stereo not drawn): the inhibition is -4.08% (inactive). In the case of `CCCOc1ccc(Oc2c(Cl)cnn(Cc3cccc4ccccc34)c2=O)cc1`, the inhibition is 1.97% (inactive). Take `O=C(COC(=O)Cc1ccc(F)cc1)Nc1cc(S(=O)(=O)N2CCOCC2)ccc1N1CCCC1`: the inhibition is -0.54% (inactive). On to `O=C(CSc1nnc(-c2ccccn2)n1-c1ccc(Cl)cc1)Nc1ccccc1-c1ccccc1`, for which the inhibition was 0.72% (inactive). On to `CCCn1c(C)cc(-c2csc(NC(=O)CCc3nc4ccccc4c(=O)[nH]3)n2)c1C`, for which the inhibition was 9.77% (inactive). Consider `CC(=O)NCCc1ccc(S(=O)(=O)N(C)C2CCS(=O)(=O)C2)cc1` (stereo not drawn), for which the inhibition is -0.5% (inactive). With `COc1ccc(C(=O)Nc2ccc(-n3nncc3C(C)(C)C)cc2)cc1`, the inhibition was 1.48% (inactive). Regarding `Cc1nc2ccc(S(=O)(=O)NCC(=O)NCCN3CCCCC3C)cc2s1` (stereo not drawn), the inhibition is -0.17% (inactive). As for `Cc1cccc(NC(=O)c2nc(S(=O)(=O)Cc3ccccc3)ncc2Cl)c1`, the inhibition was 31.1% (active).

Consider `Cc1ccccc1NC(=O)CSC(=O)c1ccccc1`, for which the inhibition is 24.5% (active). In the case of `Cn1ccnc1SCC(=O)Nc1ccc2c(c1)OCCO2`, the inhibition was 5.34% (inactive). Regarding `O=S(=O)(c1ccc(SCc2ccccc2)nc1)N1CCCCCC1`, the inhibition is -2.5% (inactive).

Turning to `CC1CN(CC(=O)NC(C)c2ccccc2)CC(C)O1` (stereo not drawn), the inhibition is 0.73% (inactive).

On to `Cc1nn(C)cc1N1C(=O)c2cccc3c(N)ccc(c23)C1=O`, for which the inhibition is 165% (active). For `CCOC(=O)N1CCN(C(=O)CSc2nnc(-c3c[nH]c4ccccc34)n2CCOC)CC1`, the inhibition is -1.98% (inactive). For `COc1ccc(Cn2cc(CN3[C@@H](CC(C)C)COc4cc(Br)ccc4S3(=O)=O)nn2)cc1`, the inhibition was -4.17% (inactive).

On to `N#Cc1ccccc1S(=O)(=O)N1CCN(C(=O)c2cc(-c3ccccc3)nn2-c2ccccc2)CC1`, for which the inhibition is -1.25% (inactive). As to `COc1cc(NC(=O)CSC(=S)N2CCCC2)c(OC)cc1Cl`, the inhibition is 8.65% (inactive). In the case of `CCOC(=O)[C@]12CCCC3=C1N(CCC3)C(=O)[C@@H](CC(=O)NCc1cccs1)C2`, the inhibition is 1.5% (inactive). The result for `CC(=O)Nc1cc(-c2ccccc2F)cn2c(-c3cccc(C(F)(F)F)c3)cnc12` reads 2.67% (inactive). `O=c1cc(CCl)nc2scc(-c3ccccc3)n12`: the inhibition was 6.61% (inactive). For the molecule `COc1cccc(N2CC(NS(=O)(=O)c3cccs3)CC2=O)c1` (stereo not drawn), the inhibition is 0.96% (inactive). Take `CSc1ccc(/C=N/N2CCN(Cc3ccccc3Cl)CC2)cc1`: the inhibition is 1.95% (inactive). On to `Cc1ccccc1NC(=O)C1CCN(c2ncccn2)CC1`, for which the inhibition was 8.54% (inactive). With `Cn1sc(=O)c2cc(S(=O)(=O)NC3CC3)ccc21`, the inhibition was 36.8% (active). The result for `Cc1ccc(OCc2nnc(SC/C=C/c3ccccc3)n2Cc2ccco2)cc1` reads -0.38% (inactive). Take `Cc1ccccc1CS(=O)(=O)Cc1ccc(C(=O)Nc2ccc(Cl)cc2)o1`: the inhibition was 5.39% (inactive). Turning to `CCCn1nnnc1NCc1ccc(CC)cc1`, the inhibition is 1.58% (inactive). The result for `CC(=O)N(c1ccc2oc(=O)sc2c1)S(=O)(=O)c1ccc(C)cc1` reads 86% (active); that for `CN(C)Cc1cn(-c2ccc(-c3noc4c3C(=O)N(CC(=O)N3CCOCC3)CC4)cc2)nn1`, 3.49% (inactive). Turning to `COc1ccnc(NC(=S)N2CCN(c3ncc(C(F)(F)F)cc3Cl)CC2)c1`, the inhibition was 35.6% (active).

Consider `CCCC[C@H](C(=O)N(CC)c1ccccc1)[C@@H](O)c1ccc2ccccc2c1`, for which the inhibition is 1.04% (inactive).

As for `NNC(=O)c1oc2nc(-c3ccccc3)cc(-c3ccco3)c2c1N`, the inhibition was -3.39% (inactive). Next, `CC(=O)N1CCc2cc(Br)cc(S(=O)(=O)CCC(=O)Nc3c(C)n(C)n(-c4ccccc4)c3=O)c21`: 4.6% (inactive); `O=C(NC1CCCCN(Cc2ccc(Cl)cc2)C1=O)c1ccc(Br)cc1` (stereo not drawn): -6.45% (inactive); `CC1Cn2c(nnc2-c2cccs2)S1` (stereo not drawn): 5.98% (inactive).

Regarding `Cc1cc2nc(-c3ccc(F)cc3)c(Cc3ccsc3)n2c(C)c1Br`, the inhibition was 1.03% (inactive). As to `CCOCCn1c(C(C)C)nc2ccccc21`, the inhibition was -1.59% (inactive). As to `O=C(c1cc(-c2ccco2)nc2ccccc12)N(Cc1nnc(-c2ccc(Cl)cc2)o1)C1CC1`, the inhibition was 22.5% (active). As to `Cc1cc(C)cc(NC(=O)N2CCC(N(C)CCC(C)C)CC2)c1`, the inhibition was -0.26% (inactive). Next, `CCOc1ccc(-c2nc(C)sc2CC(=O)O)cc1`: 4.47% (inactive); `CCOC(=O)[C@]12CCCCC/C=C\1N(Cc1ccc(OC)cc1)C(=O)[C@H]2CC(=O)NCc1ccc(C)o1`: 11.7% (inactive); `O=C(NC1CCCCC1)C(c1cc2ccccc2o1)n1c(=O)c(-c2ccco2)nc2ccccc21` (stereo not drawn): 10.9% (inactive).

`Cc1ccc2c(NC(=O)C3CC3)cccc2n1`: the inhibition was -1.46% (inactive). Next, `C=CCN1C(=O)[C@@H](CC(=O)NCCCCc2ccccc2)[C@]2(C(=O)OCC)CCCCC/C=C/12`: 1.83% (inactive). Regarding `CS(=O)(=O)N(CC(=O)N1CCN(Cc2ccccc2)CC1)c1ccc2c(c1)OCCO2`, the inhibition is -1.51% (inactive).

As for `Nn1c(SCC(=O)Nc2ccc(S(N)(=O)=O)cc2)nnc1-c1n[nH]c2c1CCC2`, the inhibition is 0.39% (inactive).

Turning to `CC(=O)c1cc(-c2ccc3ccccc3c2)c(=O)n2c1CCC2`, the inhibition is 0.08% (inactive). Regarding `CCCCOCCCNC(=O)C[C@H]1C[C@@]2(C(=O)OC)C(=C[C@H](C(C)(C)C)O[C@@H]2C)N(CCc2ccc(OC)c(OC)c2)C1=O`, the inhibition is -3.25% (inactive). With `O=S1(=O)c2ccc(Br)cc2OC[C@H](Cc2ccccc2)N1Cc1cn(Cc2ccccc2)nn1`, the inhibition was 4.16% (inactive). For the molecule `Cc1cc(NC(=O)CCN2CCN(Cc3ccccc3)CC2)ccc1Br`, the inhibition was 0.6% (inactive). `NC(=O)c1ncn([C@@H]2O[C@H](CNCc3cnc(N4CCOCC4)s3)[C@@H](O)[C@H]2O)n1`: the inhibition was -0.65% (inactive).

Consider `N#CCC[C@H]1CC[C@]2(CCCN(Cc3ccc(Cl)cc3)C2)O1`, for which the inhibition was 1.93% (inactive).

Turning to `CCOC(=O)[C@@]12CN(C(=O)OC(C)(C)C)CC=C1N(Cc1ccc(OC)cc1)C(=O)[C@H]2CC(=O)NCc1ccc(OC)c(OC)c1`, the inhibition was -3.24% (inactive). As to `CCS(=O)(=O)c1cc([N+](=O)[O-])c(Sc2ccccc2N)s1`, the inhibition is 66.1% (active). Take `COc1cc(/C=C2/C(=O)NN(c3ccc(F)cc3)C2=O)cc([N+](=O)[O-])c1O`: the inhibition is 22.9% (active). Next, `COc1ccc(Cc2nnc(SCC(=O)N(c3ccccc3)C(C)C)n(N)c2=O)cc1`: -6.66% (inactive).
